# GPR151 activ: activators of human GPR151; activation, % at 11.2 µM; PathHunter beta-arrestin GPR151 cells, luminescence; 650,000 compounds, 1% hits; in the data active = activation above about 4.9%
# Target sequence (Q8TDV0 whole entry, looked up): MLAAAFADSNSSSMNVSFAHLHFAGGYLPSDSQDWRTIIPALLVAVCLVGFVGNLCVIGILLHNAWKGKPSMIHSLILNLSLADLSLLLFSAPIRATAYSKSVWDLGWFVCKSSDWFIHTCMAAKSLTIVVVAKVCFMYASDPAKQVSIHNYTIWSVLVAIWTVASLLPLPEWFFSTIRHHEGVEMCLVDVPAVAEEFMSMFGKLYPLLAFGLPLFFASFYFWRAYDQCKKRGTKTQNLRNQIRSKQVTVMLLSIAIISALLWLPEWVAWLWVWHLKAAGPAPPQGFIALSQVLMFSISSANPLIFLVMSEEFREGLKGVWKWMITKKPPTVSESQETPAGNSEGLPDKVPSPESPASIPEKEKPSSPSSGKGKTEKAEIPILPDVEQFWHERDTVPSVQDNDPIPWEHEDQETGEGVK
# TEAD-YAP block: TEAD-YAP interaction inhibition. HEK-TIYL cells, TEAD-Gal4/YAP UAS-luciferase luminescence. inhibition, % at 9.12 µM. 640,000 compounds, 1.4% hits. AID 1259422; in the data active = inhibition above about 32%
# MITF primary: blocks human microphthalmia-associated transcription factor | O75030 | AlphaScreen MITF homodimerization, bead proximity signal | inhibition, % at 2.6 µM | 650,000 compounds, 0.91% hits | AID 1259374; in the data active = inhibition above about 50%
# FBW7 activator: human FBW7 E3 ligase activation, primary screen | Q969H0 | AlphaScreen FBW7–phospho-cyclin E peptide binding, activator screen | normalized activity (activation), % at 26.1 µM | 650,000 compounds, 0.13% hits; in the data active = normalized activity above about 1.9%;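 also: purified mutant Fbw7 with reduced substrate affinity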
# Hits are given with their value; i = inactive; nt = no result given. Rows were chosen to be rich in hits. Some 3.4% of all compounds tested hit in one or more screens of this group.
SMILES,GPR151 activ,TEAD-YAP block,MITF primary,FBW7 activator
CN(C)c1ccc(Nc2ncnc3ccc(Br)cc23)cc1,i,34,i,i
CCn1cc(CN2CCN(C3CCCC3)C(CCO)C2)c(C)n1 (stereo not given),i,i,i,i
CC(=O)Oc1ccc(C2Nc3c(C(=O)O)cccc3C3C=CCC32)cc1 (stereo not given),i,i,66,i
COc1ccc(-c2c(C)nn3c(NCc4cccnc4)cc(C)nc23)cc1,i,i,i,i
CCCOc1ccc2oc(=O)c3c(c2c1)CCCN3C(=O)CN1CCN(C)CC1,i,i,i,i
CCOC(=O)COc1ccc(S(=O)(=O)Nc2cccc(C(F)(F)F)c2)cc1,i,i,i,i
Cc1ccc(Oc2nc3ccccn3c(=O)c2/C=C(\C#N)C(=O)N2CCOCC2)c(C)c1,i,34,i,i
O=C(NCC1CCCO1)c1nnc(Cc2ccc(Cl)cc2)o1 (stereo not given),i,i,i,i
COc1ccccc1-c1nnc2sc(COc3ccc(C)cc3)nn12,i,i,i,i
O=C(NCCc1ccccc1)c1cc(-c2cccnc2)cnc1NCC1CC1,i,nt,nt,nt
CC1(C)NC(=O)N(CCCCOc2ccccc2-c2ccccc2)C1=O,i,i,i,i
CC(=O)Nc1cccc(NC(=O)c2cn(-c3ccc(C)c(C)c3)c(=O)c3ccccc23)c1,i,44.3,i,i
Cc1cccc(C)c1NC(=O)C1(N(C(=O)Cn2nnnc2N)c2ccccc2)CCCCC1,i,i,i,i
CCCCCOc1ccc(CSCCN)cc1,i,65,i,i
CCOc1ccc(C(NC(=O)c2ccccc2)NC(=O)c2ccccc2)cc1OC,i,i,i,i
CCN(CC)c1ccc(NC(=O)CNCCN2CCOCC2)c(C)c1,i,i,60.6,i
CCOc1ccccc1NS(=O)(=O)c1ccc(OC)cc1,i,47,i,i
O=c1[nH]c2cc(C(F)(F)F)ccc2n(Cc2ccccc2)c1=O,i,i,i,i
CCOC(=O)C1CCN(C(=O)Nc2ccc(NC(=O)C3CCN(C(=O)OCC)CC3)cc2)CC1,i,i,i,6.1
COC(=O)c1ccc(-c2ccco2)n1CC(=O)N1CCN(C2CCCCC2)CC1,i,i,i,i
CC(C)(C)OC(=O)N/N=C\c1cccs1,i,i,i,5.6
COc1cccc(-c2nnc3n2N=C(c2ccc(O)c(O)c2)CS3)c1,i,58,i,i
CCCNC(=O)c1ccc(CN(c2ccccc2)S(C)(=O)=O)cc1,i,i,i,i
NC1=NC(=O)/C(=C\c2ccc(-c3cccc(Cl)c3)o2)S1,i,i,i,i
CC(=O)NC1=NC(=O)/C(=C/c2cc(C)n(-c3cccc(C(=O)O)c3)c2C)S1,i,i,75,i
SMILES,GPR151 activ,TEAD-YAP block,MITF primary,FBW7 activator
COc1ccc(Cc2cnc(NC(=O)/C=C/c3ccco3)s2)cc1,i,64.5,i,i
CC(C)Cn1c(=O)c2ccccc2n2c(SCC(=O)N3CCc4ccccc43)nnc12,i,i,i,i
O=C(Nc1csc(-c2ccncc2)c1)[C@H]1CNC[C@@H]1c1ccccc1,i,i,i,i
CC(C)N(CCNC(=O)c1ccc2nc(-c3ccc(C(N)=O)cc3)sc2c1)C(C)C,i,i,i,i
c1ccc(-c2cc(NCc3ccncc3)nc(-c3ccccn3)n2)cc1,i,37,i,i
O=S(=O)(c1ccc(Cl)s1)N1CCc2ccccc2C1,i,41,i,i
O=C(Cc1cccc2ccccc12)Nc1nnc(-c2ccc3c(c2)OCCO3)o1,i,i,i,i
C=CCc1cccc(/C=N/NC(=O)c2ccccc2O)c1O,i,42,i,i
Cc1c(C(=O)O)ccc2c1N[C@@H](c1ccc(F)cc1)[C@H]1CC=C[C@@H]21,i,i,64,i
CCOC(=O)c1sc2nc(SCc3cc(C(C)=O)ccc3OC)n(Cc3ccccc3OC)c(=O)c2c1C,i,i,i,i
COc1ccc(Cl)cc1N1CC(C(=O)Nc2nnc(C)s2)CC1=O (stereo not given),i,i,i,i
COc1cccc(/C=N/N2C(=O)CSC2=S)c1O,i,i,76.6,i
CCN(CC)c1ccc(N)c(C)c1,i,i,80.0,i
COc1cc(C(=O)/C=C/Nc2ccc(Cl)cc2)cc(OC)c1OC,i,37.7,i,i
CCS(=O)(=O)N1Cc2ccccc2CC1C(=O)OCc1ccc(C#N)cc1 (stereo not given),i,i,i,i
Fc1cccc(Nc2nc3nonc3nc2Nc2cccc(F)c2)c1,i,i,i,i
Cc1ccc(C(=O)OC2CC(C)CCC2C(C)C)cc1[N+](=O)[O-] (stereo not given),i,i,i,i

# Bioassay records (PubChem)
